The nature of test [1]: A549 cell viability effects, profiling panel, calcein-AM fluorescence, 48 h, basal (AID 1162). Particulars: higher = more signal.
Test [2] can be described thus: adipocyte viability effects, profiling panel, cell-based, 3T3-L1 adipocytes, calcein-AM fluorescence, 48 h, basal (AID 1163). Particulars: 3T3-L1 adipocytes viability, higher = more signal.
Test [3] is described as follows: HepG2 cell viability effects, profiling panel, calcein-AM fluorescence, 48 h, basal (AID 1164). Particulars: higher = more signal.
Test [4] is described as follows: MM1S cell viability effects, profiling panel, calcein-AM fluorescence, 48 h, basal (AID 1165).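 Also: viability of MM1S multiple myeloma cells under basal unstimulated conditions.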 Particulars: higher = more signal.
A short description of test [5]: basal RPMI8226 viability, no added stimulus, profiling panel, cell-based, calcein-AM fluorescence, 48 h, PK04 Diversity Set (AID 1166).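 Also: cells grown under basal conditions without added stimulus.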 Particulars: RPMI8226 myeloma viability, higher = more signal.
A short description of test [6]: basal HepG2 mitochondrial membrane potential changes, profiling panel, cell-based, JC-1 fluorescence, 24 h, 100 nL compound (AID 1167). The following applies: higher = more signal.
Test [7] can be described thus: basal 3T3-L1 adipocyte mitochondrial potential changes, profiling panel, cell-based, JC-1 fluorescence, 3T3-L1 adipocytes, 24 h, 100 nL compound (AID 1168). The following applies: JC-1 mitochondrial fluorescence, higher = more signal, called active from +8 up or from −8 down.
Test [8] in a line: basal RPMI8226 mitochondrial membrane potential changes, profiling panel, cell-based, JC-1 fluorescence, 24 h, 100 nL compound (AID 1169). The following applies: RPMI8226 myeloma, JC-1 mitochondrial potential fluorescence, higher = more signal.
Test [9] can be described thus: basal MM1S mitochondrial membrane potential changes, profiling panel, cell-based, JC-1 fluorescence, 24 h, 100 nL compound (AID 1170). Particulars: higher = more signal.
Test [10] can be described thus: A549 lung cancer cell viability effects, profiling panel, resazurin fluorescence, 24 h, PK04 Diversity Set (AID 1171). Particulars: higher = more signal, called active from +8 up or from −8 down.

Calls of active or inactive are those of the source.
Also: test concentration not given here.

Take `CCOC(=O)C[C@H]1[C@H](OC(=O)c2cc3ccccc3oc2=O)[C@@H](NC(=O)c2ccc3ccccc3c2)c2cc(OCCCO)ccc2N1C(=O)Cc1ccc(OC)cc1`: the z-score in test [1] was -0.103; in [2], 0.528; in test [3], -0.425; in test [4], 0.226; in test [5], 0.0557; in test [6] it was -0.527. Moreover, the z-score in [7] is 0.06 (inactive); in test [8], -0.229; in test [9], 0.0571; in test [10] it was 0.379 (inactive).
As to `COc1ccc(C(O)C2C=CC3C(=O)N(c4ccccc4)C(=O)C3N2Nc2ccc(C(C)C)cc2)c2ccccc12` (stereo not given), the z-score in test [1] is 0.181; in [2], -0.946; in test [3] it was 0.301; in test [4], -0.419; in [5], 0.129; in test [6], -0.783. For the same compound, the z-score in test [7] was 0.0228 (inactive); in test [8] it was -0.293; in test [9], -0.154; in test [10] it was -0.64 (inactive).
On to `COc1ccc([Si](C)(C)[C@@H]2[C@@H](CC(=O)N3Cc4ccccc4C[C@H]3CO)O[C@]3(C(=O)N(c4ccccc4)c4ccccc43)[C@H]2C)cc1`, for which the z-score in test [1] was -0.77; in [2], 0.703; in [3], -2.85; in [4] it was -2.37; in test [5], -4.35; in [6], 1.37. Further, the z-score was 0.631 (inactive) in test [7], -1.06 in test [8], -2.08 in [9] and -1.39 (inactive) in test [10].
With `C=CCC(OC(C)=O)[C@@H]1[C@@H](N(Cc2cc3ccccc3o2)C(=O)c2ccc(-c3ccccc3)cc2)c2cc(OCCCO)ccc2N1C(=O)Cc1ccc(OC)cc1` (stereo not given in full), the z-score was 0.315 in [1]; 0.443 in [2]; 1.04 in test [3]; 0.0213 in test [4]; -0.226 in test [5]; 1.23 in [6]. Also, the z-score in test [7] was -0.76 (inactive); in test [8], 0.738; in [9] it was 0.239; in [10], 0.0443 (inactive).
As for `C=CC[C@H](OC(=O)Nc1ccc(SC)cc1)c1ccc(OCCO)cc1`, the z-score was -0.542 in [1]; -0.228 in test [2]; -0.91 in test [3]; -0.75 in test [4]; 0.329 in [5]; -1.68 in [6]. For the same compound, the z-score in test [7] was -0.313 (inactive); in test [8] it was -0.309; in test [9], -0.227; in test [10], 0.631 (inactive).
In the case of `COCCCNC(=O)[C@@]1(Sc2ccc(C)cc2)CC(=O)N(Cc2ccccc2Cl)[C@@H]1c1ccc(CO)cc1I`, the z-score is 0.217 in test [1]; 0.0816 in test [2]; -0.115 in test [3]; -1.88 in [4]; -2.32 in test [5]; -0.51 in [6]. Besides, the z-score is -0.695 (inactive) in [7], -0.175 in [8], -1.76 in test [9] and -0.268 (inactive) in test [10].
On to `O=C1OCCC/C=C\[C@H]2OC34C=CCN(c5ccc6ccccc6c5)C(=O)[C@H]3N(CCCO)C(=O)[C@@H]4C12` (stereo not given in full), for which the z-score was -0.416 in test [1]; 1.34 in test [2]; 0.275 in test [3]; 0.392 in [4]; -0.686 in test [5]; -0.36 in [6]. Besides, the z-score in [7] is -0.41 (inactive); in [8], -0.0534; in test [9], 1.37; in test [10], 0.252 (inactive).
As to `COCCOC(=O)N1C(=O)[C@@]2(c3cc(C#CCNC(N)=O)ccc31)[C@H](c1ccc(OCCO)cc1)N1[C@H](c3ccccc3)[C@H](c3ccccc3)OC(=O)[C@H]1[C@@H]2C(=O)NC[C@H](O)c1ccccc1`, the z-score was -1.31 in test [1]; 0.494 in test [2]; -0.542 in test [3]; -0.193 in test [4]; -0.158 in test [5]; -1.49 in test [6]. For the same compound, the z-score in test [7] was 0.17 (inactive); in test [8] it was 0.235; in test [9], -0.391; in test [10] it was 0.32 (inactive).
As to `CCCNC(=O)[C@@]1(Sc2ccc(C)cc2)CC(=O)N(C2CCCCC2)[C@@H]1c1ccc(CO)cc1I`, the z-score was 0.14 in test [1]; 0.53 in [2]; 0.265 in [3]; -2.15 in test [4]; -2.58 in [5]; -0.478 in test [6]. The z-score was -0.764 (inactive) in test [7], -0.503 in test [8], -1.04 in test [9] and 0.696 (inactive) in [10].
For the compound `CCOC(=O)C[C@H]1[C@H](OC(=O)c2ccccc2-c2ccccc2)[C@@H](NC(=O)c2ccc3ccccc3n2)c2cc(OCCCO)ccc2N1C(=O)c1ccccc1`, the z-score is 0.198 in test [1]; 0.197 in test [2]; 0.305 in test [3]; -0.295 in [4]; -0.0468 in test [5]; 0.549 in test [6]. Moreover, the z-score is -0.178 (inactive) in test [7], -0.707 in test [8], 0.625 in test [9] and 0.143 (inactive) in [10].
As for `C=CCC(OC(C)=O)[C@@H]1[C@@H](N(Cc2cccc3ccccc23)C(=O)c2ccc(-c3ccccc3)cc2)c2cc(OCCCO)ccc2N1C(=O)c1ccc(-c2ccccc2)cc1` (stereo not given in full), the z-score in test [1] was 0.512; in [2], 0.842; in test [3], 0.515; in test [4], -0.484; in test [5], 0.294; in test [6], 0.78. The z-score in test [7] is -1.97 (inactive); in [8], 0.603; in [9] it was 0.0821; in test [10] it was 0.654 (inactive).
Consider `CO[C@H]1O[C@H](CO)[C@@H](OC(=O)Nc2cccc(F)c2)[C@H](OC(=O)Nc2ccccc2-c2ccccc2)[C@H]1OC(=O)Nc1ccccc1-c1ccccc1`, for which the z-score in test [1] is -4.26; in test [2] it was 0.737; in test [3], -4.76; in test [4], -3.44; in test [5], -4.3; in [6], 0.0525. In addition, the z-score in [7] is 0.461 (inactive); in test [8], -0.936; in test [9], -1.88; in test [10], -6.1 (inactive).
On to `Cc1ccccc1C(O)C1C=CC2C(=O)N(c3ccccc3)C(=O)C2N1Nc1ccc([N+](=O)[O-])cc1` (stereo not given), for which the z-score in test [1] is -1.06; in test [2], -0.127; in test [3], -1.2; in test [4], -0.127; in test [5] it was -0.566; in [6], -1.04. Moreover, the z-score is -1.1 (inactive) in test [7], -0.247 in test [8], 0.585 in test [9] and 0.306 (inactive) in [10].
In the case of `O=C1c2ccccc2[C@](Cc2ccccc2I)(C(=O)NC2CC2)[C@H](c2ccc(CO)cc2)N1Cc1ccccc1C(F)(F)F`, the z-score in test [1] is 0.319; in test [2] it was 0.865; in test [3], -0.0085; in test [4] it was -0.645; in test [5], -2.83; in [6], 0.476. In addition, the z-score in [7] was 0.347 (inactive); in [8] it was -0.761; in test [9], -0.154; in [10], 0.272 (inactive).

The values above are taken from PubChem BioAssay.
